Reference: PubChem BioAssay (EPA / NIEHS)
Several values for one entry are separate records, joined by “and”; a condition that tells them apart may be missing. Equal values may be shown once. Records with an inconclusive call do not appear. The source holds several records for some structures; these can differ, active in one and inactive in another. Activity calls are given as the source filed them. The calls were made as follows, unless noted: active = hit-call score of the fitted dose curve at least 0.9, where 1 is the maximum; inactive = score below 0.9.

What was measured:
[1] = target: Estrogen-related receptor gamma (Homo sapiens) (UniProt P62508); test: ATG_ERRg_TRANS: Attagene TRANS-FACTORIAL HepG2 Assay for human Estrogen-Related Receptor gamma (ERRg) (AID 2282977; active = hit-call score of the fitted dose curve at least 0.9, where 1 is the maximum;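 also: hits increase reporter signal over DMSO so potencies reflect activators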); conditions: HepG2 Attagene TRANS reporter, ERRg transactivation
Outline: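 HepG2 cells transiently transfected with multiplexed GAL4-UAS reporter units driven by chimeric NR-Gal4 proteins; 24 h exposure. Reporter mRNA quantified by RT-PCR, fluorescent labelling, HpaI digestion and capillary electrophoresis; gain of signal vs DMSO.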

[2] = target: Oxysterols receptor LXR-beta (Homo sapiens) (UniProt P55055); test: ATG_LXRb_TRANS: Attagene TRANS-FACTORIAL HepG2 Assay for human Liver X Receptor beta (LXRb) (AID 2282981; active = hit-call score of the fitted dose curve at least 0.9, where 1 is the maximum); conditions: HepG2 Attagene TRANS GAL4-LXRb reporter, mRNA
Outline: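 In this TRANS format, exogenous chimeric NR-Gal4 protein activity, not endogenous factors, drives reporter expression in transfected human HepG2 cells. Exposure lasted 24 h; reporter mRNA was read by fluorescent capillary electrophoresis.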

[3] = target: Hepatocyte nuclear factor 4-alpha (Homo sapiens) (UniProt P41235); test: ATG_HNF4a_TRANS: Attagene TRANS-FACTORIAL HepG2 Assay for human Hepatocyte Nuclear Factor 4 alpha (HNF4a) (AID 2282982; active = hit-call score of the fitted dose curve at least 0.9, where 1 is the maximum); conditions: HepG2 HNF4a transactivation reporter, mRNA readout
Outline: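 Cells used were human HepG2, transiently carrying GAL4-UAS reporter units read out against exogenous NR-GAL4 chimeras. Reporter transcript levels after 24 h dosing were quantified by fluorescent RT-PCR and capillary electrophoresis.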

[4] = ATG_M_32_TRANS: Attagene TRANS-FACTORIAL HepG2 Assay for M32 Transcription Factor (Internal Marker) (AID 2282984; active = hit-call score of the fitted dose curve at least 0.9, where 1 is the maximum); conditions: HepG2 Attagene TRANS M32 internal marker reporter
Outline: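 Human hepatoma HepG2, transient MRTU transfection, 24 h treatment. RNA → RT-PCR → fluorescent primer extension → HpaI digest (2 h, 37 C) → CE. Positive-direction fit vs DMSO.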

[5] = target: Nuclear receptor subfamily 4 group A member 2 (Homo sapiens) (UniProt P43354); test: ATG_NURR1_TRANS: Attagene TRANS-FACTORIAL HepG2 Assay for human Nuclear Receptor Related Protein 1 (NURR1) (AID 2282985; active = hit-call score of the fitted dose curve at least 0.9, where 1 is the maximum); conditions: HepG2 Attagene TRANS reporter, mRNA readout
Outline: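 After 24 h chemical dosing, total RNA from transiently transfected HepG2 cells was reverse-transcribed and reporter cDNA PCR-amplified, FAM-labelled and analysed by capillary electrophoresis. Activity fitted in positive direction, DMSO as negative control.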

[6] = target: Nuclear respiratory factor 1 (Homo sapiens) (UniProt Q16656); test: ATG_NRF1_CIS: Attagene CIS-FACTORIAL HepG2 Assay for human Nuclear Respiratory Factor 1 (NRF1) Orphan Gene (AID 2282987); conditions: HepG2 NRF1 cis-element reporter, Attagene multiplex; actives raise or lower the signal
Outline: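 HepG2 cells transiently transfected with multiple cis-regulated reporter units, exposed 24 h. Reporter mRNAs measured by RT-PCR, fluorescent labelling, HpaI digestion and capillary electrophoresis; bidirectional fitting against DMSO.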

[7] = ATG_NFI_CIS: Attagene CIS-FACTORIAL HepG2 Assay for human Nuclear Factor I (NFI) (AID 2282989); conditions: HepG2 cis-regulatory reporter, NFI response element transcription; actives raise or lower the signal
Outline: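 Transfected HepG2 liver cells, exposed 24 h, supplied total RNA for oligo(dT) reverse transcription and reporter-specific PCR. Labelled, HpaI-cut fragments were sized by capillary electrophoresis; DMSO set the baseline for bidirectional fitting.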

[8] = target: Myc proto-oncogene protein (Homo sapiens) (UniProt P01106); test: ATG_Myc_CIS: Attagene CIS-FACTORIAL HepG2 Assay for human Myelocytomatosis (Myc) Proto-Oncogene Transcription Factor (AID 2282990); conditions: HepG2, Attagene cis-reporter transcription factor activity; actives raise or lower the signal
Outline: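 DMSO-normalised, bidirectionally fitted reporter mRNA signal. HepG2 cells transfected with cis reporter constructs, treated 24 h; transcripts detected by RT-PCR, 6-FAM primer extension and CE.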

[9] = ATG_NF_kB_CIS: Attagene CIS-FACTORIAL HepG2 Assay for human Nuclear Factor Kappa B (NF-kB) (AID 2282991); conditions: HepG2 Attagene cis-factorial NF-kB reporter mRNA; actives raise or lower the signal
Outline: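 HepG2 cells transfected with cis-promoter-driven reporter units, so endogenous transcription factor activity is measured. Reporter mRNA quantified 24 h after dosing by RT-PCR and capillary electrophoresis, with bidirectional fitting against DMSO.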

[10] = ATG_NRF2_ARE_CIS: Attagene CIS-FACTORIAL HepG2 Assay for human Nuclear Factor Erythroid 2 Related Factor 2 (NFR2) response to Antioxidant Response Elements (ARE) (AID 2282992); conditions: HepG2 Attagene ARE/NRF2 reporter, transcription factor activity; actives raise or lower the signal;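 as to AC50: reporter mRNA level measured by RT-PCR and capillary electrophoresis fluorescence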
Outline: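 HepG2 cells transiently transfected with multiplexed cis-element reporter constructs, 24 h after chemical dosing; reporter mRNA quantified by RT-PCR, fluorescent primer extension, HpaI digestion and capillary electrophoresis. Bidirectional fit relative to DMSO.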

[11] = ATG_Oct_MLP_CIS: Attagene CIS-FACTORIAL HepG2 Assay for human Octamer-Binding Transcription Factor (Oct) (AID 2282993); conditions: HepG2 Attagene cis-factorial Oct reporter, mRNA; actives raise or lower the signal
Outline: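 Using HepG2 cells bearing transfected cis-reporter constructs, mRNA induction was read after 24 h by fluorescent RT-PCR and capillary electrophoresis, with DMSO defining baseline for gain- or loss-of-signal fits.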

[12] = BSK_3C_TissueFactor: BioMAP Diversity Plus: 3C Assay for Tissue Factor Biomarker Activity (AID 2282997); conditions: BioMAP 3C HUVEC, tissue factor biomarker readout; actives raise or lower the signal
Outline: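 Primary human umbilical vein endothelial cells in the 3C system were exposed to test chemical for 24 h, then Tissue Factor measured by ELISA. Activity was fitted bidirectionally against DMSO as negative control and baseline.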

[13] = BSK_3C_uPAR: BioMAP Diversity Plus: 3C Assay for Urokinase-type plasminogen activator receptor (uPAR) Biomarker Activity (AID 2282998); conditions: BioMAP 3C HUVEC, uPAR biomarker ELISA; actives raise or lower the signal
Outline: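 In this endothelial cell-based assay, human umbilical vein primary cells were treated with chemicals and harvested at 24 h. uPAR was quantified using ELISA, with gains or losses fitted relative to DMSO controls.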

[14] = ATG_GAL4_TRANS: Attagene TRANS-FACTORIAL HepG2 Assay for GAL4 (Internal Marker) (AID 2282976; active = hit-call score of the fitted dose curve at least 0.9, where 1 is the maximum); conditions: HepG2 Attagene TRANS GAL4 internal marker reporter
Outline: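 HepG2 cells transiently transfected with multiplexed GAL4-UAS reporter constructs were dosed for 24 h. Reporter mRNA was measured by RT-PCR, 6-FAM primer extension, HpaI digestion and capillary electrophoresis, and gain of signal was fitted relative to DMSO.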

[15] = target: Glucocorticoid receptor (Homo sapiens) (UniProt P04150); test: ATG_GR_TRANS: Attagene TRANS-FACTORIAL HepG2 Assay for human Glucocorticoid Receptor (GR) (AID 2282978; active = hit-call score of the fitted dose curve at least 0.9, where 1 is the maximum;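 also: activators score as hits since higher reporter transcript over DMSO is fitted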); conditions: HepG2 Attagene TRANS GR reporter, mRNA transcription
Outline: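 HepG2 cells transiently transfected with GAL4-UAS reporter units and exogenous GR-Gal4 chimera, dosed 24 h. Reporter mRNA by RT-PCR, FAM labeling, HpaI digest and capillary electrophoresis; gain-of-signal fit versus DMSO.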

[16] = ATG_M_06_TRANS: Attagene TRANS-FACTORIAL HepG2 Assay for M06 Transcription Factor (Internal Marker) (AID 2282983; active = hit-call score of the fitted dose curve at least 0.9, where 1 is the maximum); conditions: HepG2 Attagene TRANS M06 internal marker reporter
Outline: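 HepG2 cells transiently transfected with multiplexed GAL4-UAS reporter transcription units; after 24 h compound exposure, reporter mRNA measured by RT-PCR, FAM-labelled primer extension, HpaI digestion and capillary electrophoresis. Gain-of-signal fitted versus DMSO baseline; background control readout.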

[17] = target: Transcriptional activator Myb (Homo sapiens) (UniProt P10242); test: ATG_Myb_CIS: Attagene CIS-FACTORIAL HepG2 Assay for human Myeloblastosis (Myb) Proto-Oncogene Transcription Factor (AID 2282986); conditions: HepG2 Attagene CIS-FACTORIAL Myb reporter transcription; actives raise or lower the signal
Outline: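 Transiently transfected HepG2 cells carrying a multiplexed cis-promoter reporter set report endogenous Myb activity after 24 h compound exposure. Reporter mRNA is read by RT-PCR with capillary electrophoresis of fluorescent products, fitted bidirectionally against DMSO.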

[18] = target: Bile acid receptor (Homo sapiens) (UniProt Q96RI1); test: ATG_FXR_TRANS: Attagene TRANS-FACTORIAL HepG2 Assay for Farnesoid X Receptor (FXR) (AID 2282979; active = hit-call score of the fitted dose curve at least 0.9, where 1 is the maximum;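 also: hits raise reporter mRNA above DMSO so AC50 marks FXR activation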); conditions: HepG2 Attagene TRANS FXR-GAL4 reporter transcription
Outline: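 HepG2 cells transiently transfected with reporter constructs in which a chimeric FXR-GAL4 protein drives a GAL4-UAS reporter; 24 h compound exposure. Reporter mRNA measured by RT-PCR, FAM labelling, HpaI digestion and capillary electrophoresis; gain-of-signal versus DMSO.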

[19] = target: Oxysterols receptor LXR-alpha (Homo sapiens) (UniProt Q13133); test: ATG_LXRa_TRANS: Attagene TRANS-FACTORIAL HepG2 Assay for human Liver X Receptor alpha (LXRa) (AID 2282980; active = hit-call score of the fitted dose curve at least 0.9, where 1 is the maximum); conditions: HepG2 Attagene TRANS reporter, LXRa transactivation
Outline: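 HepG2 cells were transiently transfected with multiplexed reporter units driven by chimeric LXRa–GAL4 fusion proteins, then dosed for 24 h. Reporter mRNA was quantified by RT-PCR, fluorescent labelling and capillary electrophoresis; gain of signal fitted against DMSO baseline.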

[20] = target: Cellular tumor antigen p53 (Homo sapiens) (UniProt P04637); test: ATG_p53_CIS: Attagene CIS-FACTORIAL HepG2 Assay for human p53 Transcription Factor (AID 2282994); conditions: HepG2 p53 cis-element reporter, Attagene mRNA; actives raise or lower the signal
Outline: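 HepG2 cells transiently transfected with cis-regulated multiple reporter transcription units, dosed 24 h. Reporter mRNA measured by RT-PCR, 6-FAM primer extension, HpaI digestion and capillary electrophoresis; bidirectional fit relative to DMSO.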

Measured: AC50

Chain of Oxysterols receptor LXR-beta (Homo sapiens) (P55055 whole entry, looked up, the tested form may be a part): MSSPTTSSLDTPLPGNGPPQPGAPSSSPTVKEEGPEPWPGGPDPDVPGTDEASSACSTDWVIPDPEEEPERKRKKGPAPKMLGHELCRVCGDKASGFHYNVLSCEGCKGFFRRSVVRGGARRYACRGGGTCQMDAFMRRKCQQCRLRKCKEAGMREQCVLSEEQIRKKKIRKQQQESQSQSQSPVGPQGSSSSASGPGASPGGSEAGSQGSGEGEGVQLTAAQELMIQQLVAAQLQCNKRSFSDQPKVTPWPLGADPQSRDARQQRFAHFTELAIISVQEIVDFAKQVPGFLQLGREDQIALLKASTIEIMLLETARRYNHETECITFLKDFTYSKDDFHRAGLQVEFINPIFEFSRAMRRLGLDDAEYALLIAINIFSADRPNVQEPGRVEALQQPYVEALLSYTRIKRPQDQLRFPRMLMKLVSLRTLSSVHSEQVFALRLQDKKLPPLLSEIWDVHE
Chain of Nuclear receptor subfamily 4 group A member 2 (Homo sapiens) (P43354 whole entry, looked up): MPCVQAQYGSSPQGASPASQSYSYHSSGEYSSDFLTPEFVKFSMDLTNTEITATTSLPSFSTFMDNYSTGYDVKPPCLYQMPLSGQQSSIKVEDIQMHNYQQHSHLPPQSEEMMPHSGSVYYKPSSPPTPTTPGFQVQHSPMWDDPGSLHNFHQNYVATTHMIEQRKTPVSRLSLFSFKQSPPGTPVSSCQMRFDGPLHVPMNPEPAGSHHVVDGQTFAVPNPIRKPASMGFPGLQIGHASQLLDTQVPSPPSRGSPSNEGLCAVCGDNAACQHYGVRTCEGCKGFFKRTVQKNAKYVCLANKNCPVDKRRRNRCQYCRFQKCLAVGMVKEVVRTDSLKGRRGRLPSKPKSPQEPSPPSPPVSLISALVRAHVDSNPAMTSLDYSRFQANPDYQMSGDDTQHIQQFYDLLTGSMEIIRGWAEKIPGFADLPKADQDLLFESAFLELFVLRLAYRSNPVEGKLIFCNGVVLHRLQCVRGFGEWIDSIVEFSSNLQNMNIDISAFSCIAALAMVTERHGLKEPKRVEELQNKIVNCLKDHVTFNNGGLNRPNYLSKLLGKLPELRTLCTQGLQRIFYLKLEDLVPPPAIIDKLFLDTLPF
Chain of Hepatocyte nuclear factor 4-alpha (Homo sapiens) (P41235 whole entry, looked up, the tested form may be a part): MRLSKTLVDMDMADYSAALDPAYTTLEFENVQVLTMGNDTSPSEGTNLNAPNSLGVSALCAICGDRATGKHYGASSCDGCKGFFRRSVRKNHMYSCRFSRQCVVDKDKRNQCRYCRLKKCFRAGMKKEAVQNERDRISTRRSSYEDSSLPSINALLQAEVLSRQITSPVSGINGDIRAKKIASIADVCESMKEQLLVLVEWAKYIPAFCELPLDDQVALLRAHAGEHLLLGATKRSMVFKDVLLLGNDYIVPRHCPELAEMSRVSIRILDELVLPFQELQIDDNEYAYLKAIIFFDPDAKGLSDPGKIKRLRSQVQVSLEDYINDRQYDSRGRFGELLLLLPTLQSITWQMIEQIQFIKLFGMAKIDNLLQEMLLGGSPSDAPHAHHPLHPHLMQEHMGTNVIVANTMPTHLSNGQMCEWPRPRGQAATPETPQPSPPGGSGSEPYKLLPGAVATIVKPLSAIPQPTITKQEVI
Chain of Nuclear respiratory factor 1 (Homo sapiens) (Q16656 whole entry, looked up): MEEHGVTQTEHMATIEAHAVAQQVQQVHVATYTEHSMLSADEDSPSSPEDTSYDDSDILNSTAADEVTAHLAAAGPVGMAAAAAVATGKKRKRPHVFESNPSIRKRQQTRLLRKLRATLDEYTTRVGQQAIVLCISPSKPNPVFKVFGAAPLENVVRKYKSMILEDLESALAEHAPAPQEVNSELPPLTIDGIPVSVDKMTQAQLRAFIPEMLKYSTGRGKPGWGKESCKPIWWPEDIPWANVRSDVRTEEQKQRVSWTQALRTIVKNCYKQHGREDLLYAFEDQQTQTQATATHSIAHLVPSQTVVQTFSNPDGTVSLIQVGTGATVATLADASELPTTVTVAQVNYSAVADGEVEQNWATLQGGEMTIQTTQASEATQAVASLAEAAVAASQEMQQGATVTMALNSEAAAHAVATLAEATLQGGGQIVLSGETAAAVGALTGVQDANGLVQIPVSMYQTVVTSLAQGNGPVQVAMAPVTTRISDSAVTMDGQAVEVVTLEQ
Chain of Bile acid receptor (Homo sapiens) (Q96RI1 whole entry, looked up, the tested form may be a part): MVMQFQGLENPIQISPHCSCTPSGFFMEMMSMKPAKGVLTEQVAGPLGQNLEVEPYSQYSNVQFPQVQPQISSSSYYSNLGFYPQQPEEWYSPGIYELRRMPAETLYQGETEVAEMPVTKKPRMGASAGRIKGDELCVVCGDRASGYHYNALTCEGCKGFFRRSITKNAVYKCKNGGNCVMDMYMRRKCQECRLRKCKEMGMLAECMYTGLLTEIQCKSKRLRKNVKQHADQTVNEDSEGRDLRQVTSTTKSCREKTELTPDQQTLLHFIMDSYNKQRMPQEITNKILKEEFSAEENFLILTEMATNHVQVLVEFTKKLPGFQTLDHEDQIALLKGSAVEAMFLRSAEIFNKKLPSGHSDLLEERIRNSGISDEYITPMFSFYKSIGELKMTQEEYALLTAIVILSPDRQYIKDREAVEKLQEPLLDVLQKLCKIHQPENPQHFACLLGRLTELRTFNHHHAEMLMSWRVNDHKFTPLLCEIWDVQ
Chain of Glucocorticoid receptor (Homo sapiens) (P04150 whole entry, looked up, the tested form may be a part): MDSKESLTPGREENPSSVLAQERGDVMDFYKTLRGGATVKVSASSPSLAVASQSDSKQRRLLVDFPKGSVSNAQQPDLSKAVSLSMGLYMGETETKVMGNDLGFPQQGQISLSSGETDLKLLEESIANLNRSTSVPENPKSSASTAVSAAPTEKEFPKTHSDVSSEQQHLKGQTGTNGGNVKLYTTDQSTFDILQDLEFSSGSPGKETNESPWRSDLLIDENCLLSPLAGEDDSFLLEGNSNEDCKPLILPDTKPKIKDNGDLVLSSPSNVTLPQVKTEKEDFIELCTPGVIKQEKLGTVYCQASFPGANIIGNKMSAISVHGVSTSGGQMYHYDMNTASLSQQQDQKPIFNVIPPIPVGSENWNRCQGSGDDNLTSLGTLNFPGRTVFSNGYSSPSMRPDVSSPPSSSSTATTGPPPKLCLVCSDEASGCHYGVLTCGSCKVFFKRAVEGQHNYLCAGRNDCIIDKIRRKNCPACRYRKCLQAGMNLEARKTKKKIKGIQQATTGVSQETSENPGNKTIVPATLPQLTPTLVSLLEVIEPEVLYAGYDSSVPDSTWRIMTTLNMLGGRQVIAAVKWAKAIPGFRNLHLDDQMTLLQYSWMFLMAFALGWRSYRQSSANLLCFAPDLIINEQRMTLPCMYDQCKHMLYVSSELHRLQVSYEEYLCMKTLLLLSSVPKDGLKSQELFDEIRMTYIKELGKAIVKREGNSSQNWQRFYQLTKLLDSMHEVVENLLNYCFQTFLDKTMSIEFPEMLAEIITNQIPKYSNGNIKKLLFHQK
Chain of Transcriptional activator Myb (Homo sapiens) (P10242 whole entry, looked up): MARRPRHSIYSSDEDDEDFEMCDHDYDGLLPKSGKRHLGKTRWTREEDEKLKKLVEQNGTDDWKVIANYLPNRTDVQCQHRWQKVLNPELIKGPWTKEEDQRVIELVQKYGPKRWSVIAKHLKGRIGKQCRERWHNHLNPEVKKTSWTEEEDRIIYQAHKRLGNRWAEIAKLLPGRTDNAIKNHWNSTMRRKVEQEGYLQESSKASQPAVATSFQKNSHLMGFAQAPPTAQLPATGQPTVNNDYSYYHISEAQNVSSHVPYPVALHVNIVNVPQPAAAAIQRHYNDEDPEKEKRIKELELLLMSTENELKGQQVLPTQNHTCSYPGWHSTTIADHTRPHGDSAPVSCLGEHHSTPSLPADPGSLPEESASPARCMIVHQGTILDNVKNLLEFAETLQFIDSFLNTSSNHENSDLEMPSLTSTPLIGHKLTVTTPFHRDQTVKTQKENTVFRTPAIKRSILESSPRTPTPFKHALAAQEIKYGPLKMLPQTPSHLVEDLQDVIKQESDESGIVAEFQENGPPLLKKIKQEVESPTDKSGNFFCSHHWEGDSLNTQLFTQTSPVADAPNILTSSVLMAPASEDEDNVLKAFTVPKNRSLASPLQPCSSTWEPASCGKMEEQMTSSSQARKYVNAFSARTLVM
Chain of Myc proto-oncogene protein (Homo sapiens) (P01106 whole entry, looked up): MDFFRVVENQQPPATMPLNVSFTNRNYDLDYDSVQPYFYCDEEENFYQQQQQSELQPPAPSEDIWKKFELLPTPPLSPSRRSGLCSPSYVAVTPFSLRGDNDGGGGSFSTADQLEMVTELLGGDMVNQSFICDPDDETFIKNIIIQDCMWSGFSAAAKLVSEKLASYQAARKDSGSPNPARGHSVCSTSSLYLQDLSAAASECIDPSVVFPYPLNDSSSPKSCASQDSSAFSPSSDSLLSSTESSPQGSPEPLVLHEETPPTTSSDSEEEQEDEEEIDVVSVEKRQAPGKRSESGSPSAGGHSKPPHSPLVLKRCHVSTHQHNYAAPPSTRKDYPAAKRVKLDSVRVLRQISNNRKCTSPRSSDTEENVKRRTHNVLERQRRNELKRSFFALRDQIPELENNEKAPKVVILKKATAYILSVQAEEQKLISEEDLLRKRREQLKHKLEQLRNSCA
Chain of Estrogen-related receptor gamma (Homo sapiens) (P62508 whole entry, looked up, the tested form may be a part): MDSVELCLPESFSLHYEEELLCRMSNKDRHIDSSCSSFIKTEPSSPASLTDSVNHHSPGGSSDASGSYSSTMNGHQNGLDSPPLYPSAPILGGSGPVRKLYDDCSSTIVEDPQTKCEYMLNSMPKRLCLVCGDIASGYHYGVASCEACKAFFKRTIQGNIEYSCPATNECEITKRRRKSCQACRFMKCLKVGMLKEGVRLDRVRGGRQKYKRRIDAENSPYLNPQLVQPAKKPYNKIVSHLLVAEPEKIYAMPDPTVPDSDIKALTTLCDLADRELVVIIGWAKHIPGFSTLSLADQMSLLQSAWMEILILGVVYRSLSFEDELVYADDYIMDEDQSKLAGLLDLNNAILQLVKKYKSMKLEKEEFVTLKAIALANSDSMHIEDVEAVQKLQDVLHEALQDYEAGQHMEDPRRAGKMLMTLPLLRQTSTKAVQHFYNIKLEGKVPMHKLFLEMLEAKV

CC(COc1ccc(Oc2ccccc2)cc1)Oc1ccccn1 (stereo not drawn)
active: [9] 13.8 µM | [10] 7.23 µM | [11] 13 µM | [13] 23.6 µM
inactive: [1] | [2] | [3] | [4] | [5] | [6] | [7] | [8] | [12]

O=[N+]([O-])c1cc(C(F)(F)F)c(Cl)c([N+](=O)[O-])c1Nc1ncc(C(F)(F)F)cc1Cl
inactive: [14] | [15] | [2] | [3] | [16] | [4] | [5] | [17] | [6] | [7] | [8] | [9] | [10] | [11]
active: [6] 21.5 µM | [9] 11.9 µM | [10] 2.7 µM | [12] 1.16 µM and 2.68 µM | [13] 1.05 µM and 3.18 µM

CCOP(=O)(NC(C)C)Oc1ccc(SC)c(C)c1 (stereo not drawn)
active: [10] 5.22 µM | [11] 11.2 µM
not listed: [1] | [3] | [5] | [20]
inactive: all other assays above

CCCSP(=O)(OCC)SCCC
inactive: [15] | [18] | [2] | [5] | [6] | [7] | [8] | [11] | [12] | [13]
active: [10] 40.9 µM

CCOC(=O)COc1cc(-c2nn(C)c(OC(F)F)c2Cl)c(F)cc1Cl
not listed: [14] | [18] | [19] | [20]
inactive: all other assays above

CSC1=N[C@@](C)(c2ccccc2)C(=O)N1Nc1ccccc1
active: [10] 4.24 µM | [11] 10.7 µM | [12] 1.68 µM | [13] 7.46 µM
not listed: [1] | [9] | [14] | [17] | [18] | [19]
inactive: all other assays above

CCOP(=S)(OCC)Oc1ccc2c(C)c(Cl)c(=O)oc2c1
active: [10] 2.75 µM
not listed: [3] | [9] | [14] | [18] | [19] | [20]
inactive: all other assays above

COc1ccc(C(=CC(=O)N2CCOCC2)c2ccc(Cl)cc2)cc1OC
active: [10] 8.76 µM | [11] 13.8 µM | [13] 12.7 µM
not listed: [4] | [5] | [15] | [17] | [19]
inactive: all other assays above
